Screening data as filed in PubChem BioAssay.
Rows were chosen to be rich in hits. Some 3.1% of all compounds tested hit in one or more screens of this group.
ATG4B inhibitor – ATG4B (human) cysteine protease inhibition; Q9Y4P1; ATG4B cleavage of LC3-PLA2, NBD-HPC fluorescence, 1 h; inhibition, % at 8.33 µM; 340,000 tested, 0.51% active; in the data active = inhibition above about 40%
NadD block – blocks S. aureus nicotinate mononucleotide adenylyltransferase | purified NadD enzyme, colorimetric absorbance read-out | inhibition, % at 20 µM | 360,000 tested, 0.78% active | AID 602399; in the data active = inhibition above about 26%
Mot1-301 SUMO – SUMOylation pathway inhibition by Mot1-301 growth rescue; S. cerevisiae Mot1-301 growth rescue, ATP luminescence, 38.5C; percent above DMSO median, 100 means doubled; growth rescue, % at 18.8 µM; 320,000 tested, 1% active; AID 2716;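 active = every valid replicate shows activation above 250% relative to neutral control wells; inactive = the rest, any valid replicate at or below 250%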;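 also: OY570 slx delta 5 strain wells were the positive control but not used for scaling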
Calb FLC – affects C. albicans growth with fluconazole. growth inhibition, % (no concentration beside the values). 300,000 tested, 0.57% active. C. albicans CaCi-2 (fluconazole-resistant clinical isolate) + fluconazole, Alamar Blue growth, 48 h;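 active = growth inhibition above about 58% in most replicates, limit read from the data, passing the limit was not always enough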;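 also: all wells also contain fluconazole at 8 µg/ml as a sub-toxic cotreatment; 0% = median of DMSO wells and 100% = median of geldanamycin control wells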
FAS-TE inh – FAS thioesterase (human) inhibition; P49327; recombinant FAS-TE, OMFH fluorogenic substrate, fluorescence endpoint; inhibition, % at 15 µM; 360,000 tested, 0.67% active;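 active = compounds whose normalised, plate-corrected inhibition of enzyme fluorescence in the single-dose primary screen is 50% or more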;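 also: 0% = DMSO with enzyme and 100% = substrate without enzyme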
NadD inh conf – confirmation of Staphylococcus aureus NadD inhibitors; purified S. aureus NadD, colorimetric enzyme assay; shares compounds with NadD block; 2,000 tested, 13% active; inhibition, % at 20 µM; in the data active = inhibition mostly above about 42%, no sharp cut-off; inactive = mostly below about 42%
Active calls of the source: *; . = not tested or not shown.

SMILES | ATG4B inhibitor | NadD block | Mot1-301 SUMO | Calb FLC | FAS-TE inh | NadD inh conf
Cc1cc2nc(-c3ccccc3)c(Cc3cccc(Cl)c3)n2c(C)c1Br | . | 38* | . | . | 14 | 26
CCOc1ccc(C(=O)NCc2ccc3c(c2)OCO3)cc1 | 2 | 5 | 135 | -19 | 0 | .
COc1ccccc1N1CCN(C(=O)CCCCCn2c(=S)[nH]c3cc4c(cc3c2=O)OCO4)CC1 | . | 13 | . | . | -2 | .
CC(C)C(=O)Nc1nnc(NC(=S)Nc2ccccc2)s1 | -9 | 2 | -5 | 2 | -3 | .
CCn1cc(C(=O)OCc2ccccc2)c(=O)c2ccc(C)nc21 | 3 | 7 | 2 | 43 | 1 | .
CCCCN1C(=O)C(CC(=O)NCCCN(C)C)CC(C(=O)N(C(C)C)C(C)C)=C1C (stereo not given) | . | 1 | . | . | 0 | .
CCN1CCN(C(=O)C2CC(=O)N(c3ccc(Cl)cc3)C2)CC1 (stereo not given) | -11 | -2 | -8 | 7 | -4 | .
O=C(Cn1c(=O)n(Cc2ccco2)c(=O)c2c3c(sc21)CCCCC3)Nc1ccccc1 | 21 | 51* | -5 | 6 | 17 | 41
c1ccc(CN(Cc2ccccc2)C(c2ccnc3ccccc23)c2nnnn2-c2ccc3c(c2)OCCO3)cc1 (stereo not given) | . | 40* | . | . | 34 | 35
CCN(CC)C(=O)CSc1ncnc2c(-c3cccs3)nsc12 | 8 | 34* | -1 | . | 21 | 56*
O=C(Nc1c(C(=O)c2ccccc2)oc2ccccc12)c1cc(-c2ccccc2O)n[nH]1 | 25 | 34* | -5 | -3 | -3 | 32
CCCCCC1=C(C(=O)OC)C(C(=O)OCC)N(S(=O)(=O)C(F)(F)F)c2ccccc21 (stereo not given) | -1 | 11 | . | . | 25 | .
Cc1cc(C(=O)Nc2ccccc2N2CCOCC2)ccc1[N+](=O)[O-] | -3 | 1 | 0 | -8 | 9 | .
CC(C)OC(=O)/C(C#N)=C/c1cn(Cc2ccccc2)c2ccccc12 | -3 | -5 | 8 | 17 | 24 | .
C=CCn1c(C)cc(-c2csc(NC(=O)CCc3nc4ccccc4c(=O)[nH]3)n2)c1C | -22 | 52* | 15 | 5 | -5 | 28
CC(=O)NC(CC(=O)Nc1ccc(S(=O)(=O)NC2=NCCCCC2)cc1)c1ccccc1 (stereo not given) | -1 | 0 | 6 | . | -8 | .
COc1ccc(CSCCNC(=S)Nc2ccccc2)cc1Cl | 13 | -10 | 5 | -18 | 34 | .
COc1ccc(C)cc1Nc1n[n+](-c2ccccc2)c(-c2c(Cl)cccc2Cl)s1 | 7 | . | -16 | 5 | . | .
O=C(NCCc1ccc(Cl)cc1)c1ccc(Br)s1 | -3 | -1 | -2 | 0 | 6 | .
S=C(Nc1ccc(N2CCOCC2)cc1)Nc1ccc2nc(-c3ccco3)c(-c3ccco3)nc2c1 | 2 | 42* | -1 | -5 | -3 | 2
Cc1ccc(C(=O)N/C(=C\c2ccc([N+](=O)[O-])cc2)C(=O)NCCc2ccccc2)cc1 | -16 | 6 | 57 | 3 | 34 | .
O=C(CSc1nc(-c2ccccc2)nc2ccc(F)cc12)Nc1ccc(C(=O)O)cc1 | 4 | 11 | 14 | -19 | -3 | .
CC(C)(C)n1nc2c(c1NC(=O)c1ccc(S(=O)(=O)N3CCCC3)cc1)CSC2 | -6 | 31* | 34 | 14 | -1 | 48*
COCCCNC(=O)Cn1cc(/C=C(\C#N)C(=O)NC2CC2)c2ccccc21 | 1 | -6 | -14 | 2 | -7 | .
CCCCN(C=O)c1c(CC)nc2c(OCc3ccccc3C)cccn12 | . | 4 | . | . | 2 | .
SMILES | ATG4B inhibitor | NadD block | Mot1-301 SUMO | Calb FLC | FAS-TE inh | NadD inh conf
Cc1csc(N=Cc2ccc([N+](=O)[O-])o2)n1 | . | 36* | . | . | -23 | 22
Cc1sc2nc(CN3CCCC3)nc(N3CCN(S(=O)(=O)c4cccc(F)c4)CC3)c2c1C | 16 | 30* | 0 | . | 0 | -11
CCOC(=O)C1CCN(C(=O)c2cc(COc3ccc(OC)c4ccccc34)on2)CC1 | 1 | -3 | -11 | 7 | 16 | .
Cc1ccc(C(=O)N2CCN(C3c4cccc5cccc(c45)C3NS(=O)(=O)c3ccccc3)CC2)cc1 (stereo not given) | -11 | 36* | -6 | -7 | 49 | 19
O=C(/C=C/c1cccs1)Nc1cccc(NC(=O)/C=C/c2cccs2)n1 | 13 | 32* | 170 | 3 | 19 | 33
CSc1cccc(NC(=O)/C=C/c2ccccc2)c1 | 4 | -10 | 163 | 22 | 20 | .
CC1=CC(C)(C)n2c(O)c(C3=NC(=S)NC3=O)c3cc(OC(=O)c4cccc5ccccc45)cc1c32 | 0 | 55* | -6 | 19 | 22 | 6
CN1C(=O)C(CC(=O)NCCc2ccccc2)N(NC(=O)c2ccc(Cl)cc2)C1=S (stereo not given) | -2 | 1 | 504 | -18 | 3 | .
O=C1[C@H]2[C@@H](c3ccc(Cl)cc3)N3C(=O)N(c4cccc(Br)c4)C(=O)[C@@]3(Cc3ccc(Cl)cc3)[C@H]2C(=O)N1C1CCCCC1 | 7 | 32* | 6 | 2 | 91* | -1
[2H]C([2H])(CCOS(N)(=O)=O)c1ccccc1 | -5 | 3 | -1 | 5 | -9 | .
c1ccc(-c2cc(-c3nnc4n3N=C(c3ccc5ccccc5c3)CS4)[nH]n2)cc1 | -13 | 55* | 0 | 5 | 5 | 4
CC(C)COC(=O)C(C#N)c1nc2ccccc2nc1N1CCN(Cc2ccc3c(c2)OCO3)CC1 (stereo not given) | -1 | 31* | 92 | -26 | 23 | 9
COc1cc(C2C(C#N)=C(N)Oc3c2ccc2ccccc32)ccc1OCC(=O)Nc1cccc(C)c1 (stereo not given) | 28 | 30* | 6 | 4 | 30 | 41
CC(C)n1c(-c2ccc(C(C)(C)C)cc2)n[nH]c1=S | 4 | 29* | -6 | 10 | 2 | 12
COc1ccc(C(=O)N/C(=C\c2ccc(Cl)cc2)C(=O)NCCN2CCOCC2)cc1 | . | -6 | . | . | 2 | .
CCc1ccc(NC(=O)CCCN2C(=O)C3CC=CCC3C2=O)cc1 (stereo not given) | 5 | -2 | 3 | 11 | -3 | .
C=CCOc1ccc(C2/C(=C(\O)c3ccc4c(c3)OCCO4)C(=O)C(=O)N2CCCN2CCOCC2)cc1 (stereo not given) | -2 | 44* | 4 | 5 | -1 | 30
CCOC(=O)C1=C(N)n2c(s/c(=C\c3ccco3)c2=O)=C(C(=O)OC(C)C)C1c1ccco1 (stereo not given) | -8 | 32* | 0 | -5 | 18 | 18
O=C(Nc1c2c(nn1-c1ccc(F)cc1)CSC2)c1ccc(S(=O)(=O)N2CCOCC2)cc1 | -2 | 42* | -11 | 11 | -1 | 34
CCCCCC(=O)Nc1nc(C)c(-c2csc(Nc3cc(Cl)ccc3OC)n2)s1 | -6 | 42* | -17 | -3 | 11 | 38
COc1ccc(NC(=O)c2nnn(CC(=O)Nc3ccc4c(c3)OCO4)c2N)c(OC)c1 | 3 | 5 | -12 | 41 | 3 | .
COc1ccc(S(=O)(=O)NCC2CCCO2)cc1NC(=O)c1ccccc1F (stereo not given) | 2 | -7 | 31 | -5 | -3 | .
Cc1cc(NS(=O)(=O)c2ccc(NC(=O)CSc3nc4ncc(Br)cc4[nH]3)cc2)nc(C)n1 | -12 | -1 | -18 | -4 | -6 | .
